Test results: PubChem BioAssay (NCI)
This is part of a sample that, as a whole, favours compounds with a hit. Of some 83,000 tested, about 20% had one in any assay.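 A percent growth of 40 corresponds to 60% growth inhibition; 0 means no net growth; -100 means all cells died. Active threshold: below 10.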 Values without a mark were called inactive. Active and inactive are the calls of the source.

Tests used:
Assay in all cases: NCI-60 one-dose screen, 48 h (100 = growth as untreated, 0 = no growth, -100 = all killed)
Details in all cases: 10 µM unless noted
T-47D breast = test system: T-47D breast
BT-549 breast = test system: BT-549 breast
MDA-MB-435 melanoma = test system: MDA-MB-435 melanoma
SW-620 colon = test system: SW-620 colon
MCF7 breast = test system: MCF7 breast
HCT-116 colon = test system: HCT-116 colon
HCC-2998 colon = test system: HCC-2998 colon
KM12 colon = test system: KM12 colon

| SMILES | growth (T-47D breast) | growth (BT-549 breast) | growth (MDA-MB-435 melanoma) | growth (SW-620 colon) | growth (MCF7 breast) | growth (HCT-116 colon) | growth (HCC-2998 colon) | growth (KM12 colon) |
| --- | --- | --- | --- | --- | --- | --- | --- | --- |
| Cc1nn(-c2ccc(Br)cc2)c2nc(CCl)[nH]c(=O)c12 | 91.5% | 101% | 103% | 110% | 82.3% | 98.3% | 105% | 83.6% |
| COc1cc2oc(-c3cccc(NC(=O)c4cc(NC(=O)[C@H](C)NC(=O)OC(C)(C)C)ccc4C)c3)cc(=O)c2c(OC)c1OC | 28.2% | 84.9% | 90% | 92.9% | 67% | 58% | 78.6% | 71.1% |
| CC1=CC(=O)CC(C)(C)[C@@]1(O)/C=C/C(C)=C\C(=O)O | -22.7% (active) | -22.4% (active) | -70.7% (active) | 0.826% (active) | -14.6% (active) | -34% (active) | -52.1% (active) | 3.82% (active) |
| O=C(CCCCCCN1CC(=O)N2[C@@H](c3cc(F)cc(F)c3)c3[nH]c4ccccc4c3C[C@H]2C1=O)NO | 30.6% | 98.6% | 47.9% | 46.9% | 52% | 27.3% | 82.4% | 69.7% |
| COc1ccc(-c2nn(-c3ccccc3)cc2/C=C/C(=O)c2ccc(NC(=O)CCCCCCC(=O)NO)cc2)cc1 | 103% | 105% | 104% | 111% | 94.2% | 95.5% | 108% | 95.9% |
| O=C(Nc1ccc(F)cc1)c1cc(-c2ccc(F)cc2F)ccc1O | -4.71% (active) | -10.3% (active) | 5.11% (active) | 17% | 2.19% (active) | 2.09% (active) | 31.5% | 6.07% (active) |
| CCCCCCNC(=O)Oc1ccc(/C(=C(\C)c2ccc(Cl)cc2)c2ccc(OCCN(C)C)cc2)cc1 | 54.8% | 77.4% | 85.3% | 21.3% | 10.8% | 18.7% | 71.4% | 83.1% |
| C/C(=C(/c1ccc(O)cc1)c1ccc(OCCN(C)C)cc1)c1ccc(Cl)cc1 | 30.9% | 73.7% | 28.1% | -32.9% (active) | 15.7% | 25.6% | 7.02% (active) | 44.8% |
| O=C(NNc1nc2cc(F)cc(F)c2n2cccc12)c1ncccn1 | 3.06% (active) | 20.6% | 24.6% | 21.6% | 9.91% (active) | 20.1% | 51.9% | 22.3% |
| CC1CCc2c(sc3nc(SCC(=O)N/N=C/c4cccc(O)c4O)n(-c4ccccc4)c(=O)c23)C1 (configuration not stated) | 74.5% | 127% | 88.4% | 85.4% | 88.3% | 85.8% | 104% | 88.9% |
| CC(=O)NC(C)(C)C(=O)N1CCC[C@H]1C(=O)NC(C)(C)C(=O)N[C@@H](C)C(=O)NC(C)(C)C(=O)NC(C)(C)C(=O)N[C@@H](CCC(N)=O)C(=O)NC(C)(C)C(=O)N[C@H](C(=O)NC(C)(C)C(=O)NCC(=O)N[C@@H](CC(C)C)C(=O)NC(C)(C)C(=O)N1CCC[C@H]1C(=O)N[C@H](C(=O)NC(C)(C)C(=O)NC(C)(C)C(=O)N[C@@H](CCC(N)=O)C(=O)N[C@@H](CCC(N)=O)C(=O)N[C@H](CO)Cc1ccccc1)C(C)C)C(C)C | 10% [4.25 µM] | -56.1% [4.25 µM] (active) | 17% [4.25 µM] | 45.5% [4.25 µM] | 12.4% [4.25 µM] | 24.1% [4.25 µM] | 39.7% [4.25 µM] | 35.7% [4.25 µM] |
| O=C(COc1cccc2cccnc12)Nc1ccc(C(=O)/C=C/c2ccc(Cl)cc2)cc1 | 74.8% | 87.9% | 92.6% | 93.6% | 17.1% | 5.25% (active) | 102% | 86.5% |
| COc1cc2c3c(n(CCCNC4CCCC4)c(=O)c2cc1OC)-c1cc2c(cc1C3=O)OCO2 | 86% | 74.8% | -49.6% (active) | -83.6% (active) | -74.8% (active) | -90.9% (active) | 23.2% | 65.6% |
| C#CCOc1ccc(C(Nc2cc(Cl)ccc2Cl)c2nnnn2C2CCCCC2)cc1 (configuration not stated) | 67.5% | 93.6% | 102% | 91.8% | 73.4% | 56.3% | 90.1% | 92% |
| Oc1ccc(-c2nnc(SCc3ccc(O)c4ncccc34)o2)cc1 | 11.1% | 12.8% | 12.3% | 16.3% | 2.57% (active) | 7.61% (active) | 22.5% | 9.65% (active) |
| Cc1ccc(/C=C/CC(=O)Nc2ccc(C(=O)Nc3ccc(F)cc3N)nc2)cn1 | 10.8% | 48.5% | 18.6% | 26.8% | 18.4% | 17.7% | 31.4% | 49.5% |
| O=C(CSc1nnc(-c2cccs2)n1-c1ccccc1)Nc1ccc(F)cc1 | 84.7% | 99.3% | 80.8% | 97.2% | 91.9% | 86.3% | 125% | 94.1% |
| O=c1oc2ccc(-c3ccc(F)cc3F)cc2c(=O)n1-c1cccc(C(F)(F)F)c1 | 6.01% (active) | 3.66% (active) | 6.94% (active) | 14.2% | 2.43% (active) | 4.36% (active) | 16.4% | 6.11% (active) |
| COc1ccc(NC2=C(Cl)C(=O)C(C)=C(C)C2=O)cc1 | -2.17% (active) | 110% | 106% | 94.3% | 75.9% | 63.4% | 101% | 72.3% |
| C/C=C/[C@@H]1C=C[C@@H]2C[C@H](C)CC[C@H]2[C@]1(C)/C(O)=C1/C(=O)[C@H](CO)N(C)C1=O | 74.7% | 75.2% | 74.8% | 52.5% | 68.3% | 61.4% | 57% | 47.2% |
| O=[N+]([O-])c1ccc(-c2nnc(SCc3ccc(O)c4ncccc34)o2)cc1 | 9.66% (active) | 27.4% | 19% | 20.5% | 6.95% (active) | 12.7% | 28% | 13.8% |
| COc1ccc(C(=O)c2c(N)c(C#N)cn2-c2cccc(OC)c2)cc1 | 16% | 41.9% | -37.3% (active) | 9.11% (active) | 17.5% | 16.8% | 56.1% | 23.7% |
| CCOc1c(C#N)c(Nc2ccc(S(N)(=O)=O)cc2)c(C#N)c2nnc(C)n12 | 104% | 97.6% | 108% | 108% | 97.2% | 116% | 106% | 103% |
| O=C1[C@H]2Cc3c([nH]c4ccccc34)[C@@H](c3c(Cl)cccc3Cl)N2C(=O)CN1C1CCN(Cc2ccccc2)CC1 | 102% | 106% | 0.213% (active) | 44.5% | 47.5% | -1.46% (active) | 102% | 84.5% |
| CCN1CCN(Cc2ccc(C(=O)Nc3nc4ccc(Oc5ccnc(C(=O)NC)c5)cc4s3)cc2C(F)(F)F)CC1 | 18.7% | 45.3% | 46% | -17.2% (active) | 16.3% | 18% | 62.8% | 48.4% |
| COc1ccc(-c2nnc(/N=C3/C(=O)Nc4ccc(Br)cc43)o2)cc1 | 104% | 103% | 94.7% | 100% | 78.8% | 101% | 115% | 89.7% |
| COc1ccc(/C=N/Nc2nc(Nc3ccccc3)nc(Nc3ccc(S(N)(=O)=O)cc3)n2)cc1 | 63.1% | 85.7% | 76.6% | 72.4% | 41% | 50.2% | 87% | 74.4% |
| CCOC(=O)C1=C(C)Nc2nnc(Nc3ccccc3)n2C1c1ccccc1 (configuration not stated) | 58.2% | 84% | 86.8% | 35.2% | 55.7% | 7.91% (active) | 105% | 94.7% |
| CN1CCN(Cc2ccc(NC(=O)c3cncc(C#Cc4[nH]nc5ncncc45)c3)cc2C(F)(F)F)CC1 | 39.2% | 118% | 38.9% | 31.6% | 46% | 17.7% | 44.3% | 10.5% |
